Laboratory results reported in PubChem BioAssay AID1159580 (chemical genetic matrix, 2015).
Out of some 5,500 compounds screened, about 2,000 (36%) were called active. Another 18% or so got no clear call; they are omitted. Rule as the data show it: active = normalized growth mostly below about 0.91 (no sharp cut-off); inconclusive = no clear call, values can overlap the other calls; inactive = mostly above about 0.92. Some of the results follow.

Experiment: chemical genetic growth profiling, strain panel (AID 1159580);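 also: tested at 20 µM; growth read once vehicle control cultures reached saturation at 30 °C; 1 = growth at the plate median or of vehicle wells; lower values mean less growth of the strain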
Conditions: growth OD

Measured: normalized growth

COC(=O)c1cc(OC)c(=O)c2c(OC)c(OC)ccc2c1
inactive: S. cerevisiae deletion strains, locus YBR021W, strain FUR4, stronger effect = lower value 1.02 | S. cerevisiae deletion strains, locus YBR229C, strain ROT2, stronger effect = lower value 1.01 | S. cerevisiae deletion strains, locus YCL029C, strain bik1, stronger effect = lower value 0.969 | S. cerevisiae deletion strains, locus YDL035C, strain GPR1, stronger effect = lower value 1.03 | S. cerevisiae deletion strains, locus YDL074C, strain BRE1, stronger effect = lower value 1.08 | S. cerevisiae deletion strains, locus YDL101C, strain DUN1, stronger effect = lower value 1.01 | S. cerevisiae deletion strains, locus YDL134C, strain PPH21, stronger effect = lower value 1.04 | S. cerevisiae deletion strains, locus YDL185W, strain tfp1, stronger effect = lower value 0.998 | S. cerevisiae deletion strains, locus YDL192W, strain arf1, stronger effect = lower value 0.971 | S. cerevisiae deletion strains, locus YDR101C, strain arx1, stronger effect = lower value 0.975 | S. cerevisiae deletion strains, locus YDR162C, strain NBP2, stronger effect = lower value 1.01 | S. cerevisiae deletion strains, locus YDR318W, strain mcm21, stronger effect = lower value 0.969 | S. cerevisiae deletion strains, locus YDR388W, stronger effect = lower value 0.986 | S. cerevisiae deletion strains, locus YDR502C, strain sam2, stronger effect = lower value 0.99 | S. cerevisiae deletion strains, locus YER110C, stronger effect = lower value 1.01 | S. cerevisiae deletion strains, locus YER155C, strain BEM2, stronger effect = lower value 1.01 | S. cerevisiae deletion strains, locus YER167W, strain BCK2, stronger effect = lower value 1 | S. cerevisiae deletion strains, locus YGL078C, strain dbp3, stronger effect = lower value 0.995 | S. cerevisiae deletion strains, locus YGL086W, strain mad1, stronger effect = lower value 0.984 | S. cerevisiae deletion strains, locus YGL248W, strain PDE1, stronger effect = lower value 1.02 | S. cerevisiae deletion strains, locus YGR078C, strain PAC10, stronger effect = lower value 1.01 | S. cerevisiae deletion strains, locus YGR135W, strain pre9, stronger effect = lower value 0.985 | S. cerevisiae deletion strains, locus YGR229C, strain SMI1, stronger effect = lower value 1.06 | S. cerevisiae deletion strains, locus YHR079C, strain IRE1 (second series), stronger effect = lower value 1 | S. cerevisiae deletion strains, locus YHR094C, strain hxt1, stronger effect = lower value 0.972 | S. cerevisiae deletion strains, locus YHR129C, strain ARP1, stronger effect = lower value 1.02 | S. cerevisiae deletion strains, locus YHR200W, strain rpn10, stronger effect = lower value 0.985 | S. cerevisiae deletion strains, locus YIL066C, strain RNR3, stronger effect = lower value 1.02 | S. cerevisiae deletion strains, locus YIL073C, strain SPO22, stronger effect = lower value 0.951 | S. cerevisiae deletion strains, locus YIL125W, strain kgd1, stronger effect = lower value 0.978 | S. cerevisiae deletion strains, locus YIR030C, strain dcg1, stronger effect = lower value 0.986 | S. cerevisiae deletion strains, locus YJL095W, strain BCK1, stronger effect = lower value 1.04 | S. cerevisiae deletion strains, locus YJL134W, strain LCB3, stronger effect = lower value 1 | S. cerevisiae deletion strains, locus YJL168C, strain set2, stronger effect = lower value 0.972 | S. cerevisiae deletion strains, locus YJL187C, strain SWE1 (second series), stronger effect = lower value 1.02 | S. cerevisiae deletion strains, locus YKL009W, strain mrt4, stronger effect = lower value 0.977 | S. cerevisiae deletion strains, locus YKL068W, stronger effect = lower value 0.999 | S. cerevisiae deletion strains, locus YKL085W, strain MDH1 (second series), stronger effect = lower value 0.971 | S. cerevisiae deletion strains, locus YKL085W, strain MDH1, stronger effect = lower value 0.971 | S. cerevisiae deletion strains, locus YKR001C, strain vps1, stronger effect = lower value 0.966 | S. cerevisiae deletion strains, locus YLR039C, strain RIC1, stronger effect = lower value 1.03 | S. cerevisiae deletion strains, locus YLR058C, strain SHM2, stronger effect = lower value 1.03 | S. cerevisiae deletion strains, locus YLR102C, strain apc9, stronger effect = lower value 0.959 | S. cerevisiae deletion strains, locus YLR268W, strain sec22, stronger effect = lower value 0.981 | S. cerevisiae deletion strains, locus YLR330W, strain CHS5, stronger effect = lower value 1.02 | S. cerevisiae deletion strains, locus YLR371W, strain rom2, stronger effect = lower value 0.977 | S. cerevisiae deletion strains, locus YLR418C, strain cdc73, stronger effect = lower value 1.07 | S. cerevisiae deletion strains, locus YML016C, strain PPZ1, stronger effect = lower value 1 | S. cerevisiae deletion strains, locus YML032C, strain rad52, stronger effect = lower value 0.996 | S. cerevisiae deletion strains, locus YML124C, strain tub3, stronger effect = lower value 0.967 | S. cerevisiae deletion strains, locus YMR078C, strain ctf18, stronger effect = lower value 0.976 | S. cerevisiae deletion strains, locus YMR223W, strain ubp8, stronger effect = lower value 1 | S. cerevisiae deletion strains, locus YMR307W, strain GAS1, stronger effect = lower value 1.01 | S. cerevisiae deletion strains, locus YNL067W, strain RPL9B, stronger effect = lower value 0.998 | S. cerevisiae deletion strains, locus YNL233W, strain BNI4, stronger effect = lower value 1.03 | S. cerevisiae deletion strains, locus YNL250W, strain rad50, stronger effect = lower value 1.05 | S. cerevisiae deletion strains, locus YNL271C, strain bni1, stronger effect = lower value 0.981 | S. cerevisiae deletion strains, locus YNL298W, strain CLA4, stronger effect = lower value 0.984 | S. cerevisiae deletion strains, locus YNL307C, strain MCK1, stronger effect = lower value 0.952 | S. cerevisiae deletion strains, locus YNL322C, strain KRE1, stronger effect = lower value 1 | S. cerevisiae deletion strains, locus YNR052C, strain pop2, stronger effect = lower value 0.981 | S. cerevisiae deletion strains, locus YOL006C, strain TOP1, stronger effect = lower value 1.21 | S. cerevisiae deletion strains, locus YOL012C, strain htz1 0.895 | S. cerevisiae deletion strains, locus YOL147C, strain pex11, stronger effect = lower value 0.993 | S. cerevisiae deletion strains, locus YOR061W, strain CKA2, stronger effect = lower value 1 | S. cerevisiae deletion strains, locus YOR069W, strain VPS5, stronger effect = lower value 1 | S. cerevisiae deletion strains, locus YOR136W, strain idh2, stronger effect = lower value 0.977 | S. cerevisiae deletion strains, locus YOR144C, strain elg1, stronger effect = lower value 0.987 | S. cerevisiae deletion strains, locus YOR184W, strain ser1, stronger effect = lower value 0.935 | S. cerevisiae deletion strains, locus YOR316C, strain cot1, stronger effect = lower value 0.985 | S. cerevisiae deletion strains, locus YPL241C, strain CIN2, stronger effect = lower value 1 | S. cerevisiae deletion strains, locus YPR119W, strain clb2, stronger effect = lower value 0.969 | S. cerevisiae deletion strains, locus YPR141C, strain kar3, stronger effect = lower value 0.982 | S. cerevisiae deletion strains, locus YPR163C, strain tif3, stronger effect = lower value 0.977 | S. cerevisiae deletion strains, locus YPR167C, strain met16, stronger effect = lower value 0.967 | S. cerevisiae deletion strains, strain wtn01, stronger effect = lower value 0.994 | S. cerevisiae strains, strain wild type, stronger effect = lower value 1.02
